Among all 1,300 compounds or so, about 10 (0.8%) were called active. No rule for the calls is given here. Only a selection was taken, and actives are over-represented in it overall.
The molecules below were run against Chaperone protein DnaK (Escherichia coli (strain K12)) (UniProt P0A6Y8) (assay: blockers of bacterial DnaK function – luminescence, E. coli K12, primary screen (AID 547;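 also: tested at 10 µM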)). Conditions: DnaK chaperone assay, luminescence read-out; active compounds read low.

Row | SMILES | luminescence
1 | N#Cc1cc2nc(O)c(O)nc2cc1[N+](=O)[O-] | 2.8e+06 cps (inactive)
2 | NC(N)=NCCSSCCN=C(N)N | 3e+06 cps (inactive)
3 | OC[C@H]1O[C@@H](n2cnc3c(Nc4ccccc4)ncnc32)C(O)[C@H]1O (stereo partly specified) | 2.3e+06 cps (inactive)
4 | CCOC(=O)C12CC1/C(=N/O)c1ccccc1O2 (stereo unspecified) | 2.4e+06 cps (inactive)
5 | O=C(O)c1cc2cc(F)ccc2[nH]1 | 2.1e+06 cps (inactive)
6 | CC(C)NCC(O)c1ccc(NS(C)(=O)=O)cc1 (stereo unspecified) | 2.3e+06 cps (inactive)
7 | NC1(C(=O)O)CCc2cc(C(=O)O)ccc21 (stereo unspecified) | 2.8e+06 cps (inactive)
8 | Cc1cn([C@H]2C[C@@H](N=[N+]=[N-])[C@@H](CO)O2)c(=O)[nH]c1=O | 2.8e+06 cps (inactive)
9 | N=S(=O)(O)Cc1noc2ccccc12 | 2.1e+06 cps (inactive)
10 | N[C@@H](Cc1c[nH]c2ccccc12)C(=O)O | 2.2e+06 cps (inactive)
11 | O=c1[nH]c2cc(C(F)(F)F)ccc2n1-c1cc(C(F)(F)F)ccc1O | 2.6e+06 cps (inactive)
12 | COc1cc2c(cc1OC)-c1cc(=Nc3c(C)cc(C)cc3C)n(C)c(=O)n1CC2 | 2.5e+06 cps (inactive)
13 | NCC(O)C1CCCCCCC1 (stereo unspecified) | 2.9e+06 cps (inactive)
14 | OCCN1CCN(CCCN2c3ccccc3Sc3ccc(C(F)(F)F)cc32)CC1 | 2.6e+06 cps (inactive)
15 | O=C1C2C=CC=CC2=NC(=S)N1CCN1CCC(=C(c2ccc(F)cc2)c2ccc(F)cc2)CC1 (stereo unspecified) | 2.9e+06 cps (inactive)
16 | C[C@]12C=CC(=O)C=C1CC[C@@H]1C2=CC[C@]2(C)[C@@H](C(=O)CN3CCN(c4cc(N5CCCC5)nc(N5CCCC5)n4)CC3)CC[C@@H]12 | 2.4e+06 cps (inactive)
17 | CCc1cccc(N(C)C(N)=Nc2cccc3ccccc23)c1 | 2.4e+06 cps (inactive)
18 | Cc1cc(N)c2ccccc2[n+]1CCCCCCCCCCCCCC[n+]1c(C)cc(N)c2ccccc21 | 3e+06 cps (inactive)
19 | N.N.N.N.N.N.N.N.N.N.N.N.N.N.O.O.[Cl-].[Cl-].[Cl-].[Cl-].[Cl-].[Cl-].[Ru+4].[Ru+5].[Ru+5] | 2.1e+06 cps (inactive)
20 | CC(N)(Cc1ccc(O)c(O)c1)C(=O)O (stereo unspecified) | 2.3e+06 cps (inactive)
21 | CN1[C@@H](CC(=O)c2ccccc2)CCC[C@H]1C[C@H](O)c1ccccc1 | 2.6e+06 cps (inactive)
22 | CCCCCCC/C=C\CCCCCCCCC(=O)O | 1.7e+06 cps (active)
23 | O=C(O)C1=CCCNC1 | 2.8e+06 cps (inactive)
24 | O=C(c1ccc(F)cc1)C1CCN(CCn2c(=O)[nH]c3ccccc3c2=O)CC1 | 1.7e+06 cps (active)
25 | CCCCOC(=O)NS(=O)(=O)c1sc(CC(C)C)cc1-c1ccc(Cn2c(CC)nc3c(C)cc(C)nc32)cc1 | 2.5e+06 cps (inactive)
26 | CCN1CCc2nc(N)oc2CC1 | 2.6e+06 cps (inactive)

Row | SMILES | luminescence
27 | CCSC(=N)N | 2.4e+06 cps (inactive)
28 | Cn1c(=O)[nH]c2ncn(C)c2c1=O | 2.8e+06 cps (inactive)
29 | NC[C@H](O)c1ccc(O)c(O)c1 | 2.6e+06 cps (inactive)
30 | COc1ccc(/C=C/C(=O)Nc2ccccc2C(=O)O)cc1OC | 1.6e+06 cps (active)
31 | O=C(O)C1=CC(=C(c2ccc(O)c(C(=O)O)c2)c2ccc(O)c(C(=O)O)c2)C=CC1=O | 1.2e+06 cps (active)
32 | Cc1c(C)c2c(c(C)c1O)CCC(C)(CN1CCN(c3cc(N4CCCC4)nc(N4CCCC4)n3)CC1)O2 (stereo unspecified) | 2.6e+06 cps (inactive)
33 | O=C(O)c1cc2cc(Cc3cccnc3)ccc2o1 | 3.2e+06 cps (inactive)
34 | N[C@@H](CC(=O)O)C(=O)O | 2.4e+06 cps (inactive)
35 | CCC(NC(C)C)C(O)c1ccc(O)c(O)c1 (stereo unspecified) | 2.2e+06 cps (inactive)
36 | COc1ccc(CCN(C)CCCC(C#N)(c2cc(OC)c(OC)c(OC)c2)C(C)C)cc1OC (stereo unspecified) | 2.5e+06 cps (inactive)
37 | C[C@H](CS)C(=O)N1CCC[C@H]1C(=O)O | 2.6e+06 cps (inactive)
38 | CCCCCCCCCCCCCCCCCC(=O)NCC(COP(=O)([O-])OCC[N+](C)(C)C)OCC (stereo unspecified) | 2.8e+06 cps (inactive)
39 | Nc1ncnc2c1nc(Sc1ccc(Cl)cc1)n2C1OC2COP(=O)(O)O[C@@H]2[C@@H]1O (stereo partly specified) | 2.7e+06 cps (inactive)
40 | OC[C@H]1O[C@@H](n2cnc3c(NCCc4ccccc4)ncnc32)C(O)[C@H]1O (stereo partly specified) | 2.2e+06 cps (inactive)
41 | O=c1[nH]c2cc([N+](=O)[O-])c([N+](=O)[O-])cc2[nH]c1=O | 3e+06 cps (inactive)
42 | CCCCOc1cc(CC2CNC(=O)N2)ccc1OC (stereo unspecified) | 2.5e+06 cps (inactive)
43 | O=C(O)c1cc(=O)cc(C(=O)O)[nH]1 | 2.7e+06 cps (inactive)
44 | NC[C@@H]1O[C@H](C23CC4CC(CC(C4)C2)C3)Cc2c1ccc(O)c2O | 3e+06 cps (inactive)
45 | c1ccc(-c2ccccn2)nc1 | 2.6e+06 cps (inactive)
46 | Fc1ccc(C(OCCCc2cnc[nH]2)c2ccc(F)cc2)cc1 | 2.6e+06 cps (inactive)
47 | CC(=O)N[C@H](C(=O)O)C(C)(C)SN=O | 2.5e+06 cps (inactive)
48 | COc1ccc(-c2ccc(N)[n+](CCCC(=O)O)n2)cc1 | 2.3e+06 cps (inactive)
49 | CC(=O)NCCc1ccc(O)c(O)c1 | 2.8e+06 cps (inactive)
50 | CCn1c(=O)c2[nH]c(-c3ccccc3)nc2n(CC)c1=O | 2.8e+06 cps (inactive)
51 | CN1CCCC1CCOC(C)(c1ccccc1)c1ccc(Cl)cc1 (stereo unspecified) | 2.5e+06 cps (inactive)
